Reference: PubChem BioAssay (NCATS)
“And” between values parts separate entries of the source, which are not always exact repeats. Equal values may be shown once. Results filed as inconclusive are left out. The source made the active and inactive calls. Unless noted, calls come from the whole dose curve; as a rule, active = well fitted curve in the direction sought with a large enough effect; inconclusive = small, poorly fitted or top-dose-only effect, or another doubt; inactive = no such curve, though single readings can be large; an effect the other way counts as inactive or inconclusive.

How the values were obtained:
[1] = Cellular Toxicity (caspase-3) N2a (AID 665);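 note: compound exposure lasted 16 h at 37 °C before readout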
Method in brief: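 Mouse N2a neuroblastoma cells (1500/well) were treated with compounds for 16 h at 37 °C, then caspase-3/7 activity was read by Caspase-Glo luminescence after 1 h at room temperature. Data were normalized to DMSO and 10 uM staurosporine; AC50 from Hill fits.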

[2] = Cellular Toxicity (caspase-3) NIH 3T3 (AID 666);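 note: caspase signal read after 16 h compound exposure; 0% = DMSO basal and 100% = 100 µM tamoxifen stimulation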
Method in brief: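 Mouse NIH 3T3 fibroblasts (1000 cells/well) were treated with compound for 16 hr at 37°C in complete medium; caspase-3/7 activity was read by Caspase-Glo luminescence. Normalized to DMSO and 100 uM tamoxifen; AC50 from Hill fits.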

[3] = Cellular Toxicity (caspase-3) Renal Proximal Tubule (AID 667);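 note: cells exposed to compound for 16 hours at 37 °C before detection; 0% = DMSO basal and 100% = 10 µM staurosporine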
Method in brief: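 Caspase 3/7 activation measured by luminescent aminoluciferin release in primary rat proximal tubule cells after 16 hr compound exposure at 37 °C. AC50 from Hill-fitted concentration-response, scaled between DMSO and 10 uM staurosporine.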

[4] = MultiTox-Fluor Cytotoxicity Assay - LYMP1-001 - Dead Cells (AID 946);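 note: 0% = DMSO and 100% = tetraoctylammonium bromide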
Method in brief: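 Seed 2500 LYMP1-001 cells/well, incubate 5 hr at 37 C; add compound, 16 hr at 37 C; add MultiTox-Fluor reagent, 60 min RT; read dead-cell fluorescence Ex/Em=485/520. Normalize to DMSO and 15 uM tetraoctylammonium bromide.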

[5] = MultiTox-Fluor Cytotoxicity Assay - LYMP1-001 - Live Cells (AID 947);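 note: 0% = DMSO only and full inhibition = tetraoctylammonium bromide control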
[6] = Cell Viability - LYMP1-002 - Assay at 16 hr (AID 948);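 note: 0% = DMSO alone and full effect = 92 µM tetraoctylammonium bromide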
Method in brief: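 ATP luminescence (CellTiter-Glo) was measured after 16 hr compound exposure at 37 C of 2500 lymphoblastoid LYMP1-002 cells per well. Concentration-response curves were fitted with the Hill equation to give AC50.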

[7] = MultiTox-Fluor Cytotoxicity Assay - LYMP1-002 - Live Cells (AID 955); note: % is set by controls: 0 for no effect and ±100 for the full control effect
Method in brief: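 Human lymphoblastoid LYMP1-002 cells, 2500/well in complete medium, rested 5 hr at 37 C, then exposed to compounds for 16 hr at 37 C. Live-cell protease cleavage of GF-AFC read by fluorescence (Ex/Em 405/510) after 60 min at room temperature; AC50 from Hill fits.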

[8] = MultiTox-Fluor Cytotoxicity Assay - LYMP1-003 - Live Cells (AID 962);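 note: 0% = DMSO only and full loss = 92 µM tetraoctylammonium bromide; cytotoxic hits lower the live-cell protease signal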
Method in brief: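 LYMP1-003 human lymphoblastoid cells (2500/well) in complete medium were preincubated 5 hr at 37 C, then exposed to compounds for 16 hr at 37 C. Live-cell protease cleavage of GF-AFC read by fluorescence (Ex/Em 405/510); AC50 from Hill fits.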

[9] = Cell Viability - LYMP1-003 - Assay at 24 hr (AID 963);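 note: plate controls were DMSO only for no effect and tetraoctylammonium bromide positive control for full effect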
Method in brief: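 Human lymphoblastoid LYMP1-003 cells (2500/well) were rested 5 hr at 37 C, then exposed to compounds in complete medium for 24 hr at 37 C. Cellular ATP was quantified by CellTiter-Glo luminescence, and AC50 values came from Hill fits of concentration-response data.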

[10] = Cell Viability - LYMP2-003 (AID 965);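 note: cells exposed to compounds for 24 h before reading; 0% = DMSO only and full effect = 92 µM tetraoctylammonium bromide; nearly all actives have a fitted effect of over 50% in size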
Method in brief: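 CellTiter-Glo luminescence quantified ATP loss after 24 h compound treatment of LYMP2-003 lymphoblastoid cells at 37 C. Titration series were fitted with the standard Hill equation to give AC50.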

[11] = Cell Viability - LYMP2-004 (AID 966);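 note: plate controls were DMSO only for no effect and tetraoctylammonium bromide control for full effect; nearly all actives have a fitted effect of over 65% in size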
Method in brief: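 Human lymphoblastoid cells (2500/well) in complete medium were treated with compounds for 24 hr at 37 C, then intracellular ATP was measured by CellTiter-Glo luminescence. AC50 values came from Hill-equation fits of concentration-response data.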

[12] = Cell Viability - LYMP2-005 (AID 967);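 note: series mostly up to about 92 µM; plate controls were DMSO only for no effect and 92 µM tetraoctylammonium bromide control for full effect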
Method in brief: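 LYMP2-005 human lymphoblastoid cells (2500/well) were treated with compounds for 24 h at 37 C. Intracellular ATP was then measured by CellTiter-Glo luminescence after 30 min at room temperature. AC50 values came from Hill-equation fits of qHTS concentration-response data.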

[13] = Cell Viability - LYMP2-009 (AID 968);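 note: series mostly up to about 92 µM; 0% = DMSO alone and the full-kill end = tetraoctylammonium bromide at 92 µM; nearly all actives have a fitted effect of over 55% in size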
[14] = Cell Viability - LYMP2-011 (AID 969);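 note: 0% = DMSO only and full inhibition = 92 µM tetraoctylammonium bromide; nearly all actives have a fitted effect of over 60% in size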
Method in brief: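 Human lymphoblastoid cells (2500/well) were plated in complete medium, preincubated 5 hr at 37 C, then exposed to compounds for 24 hr at 37 C. Intracellular ATP was read by CellTiter-Glo luminescence, and AC50 came from Hill-equation concentration-response fits.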

[15] = Cell Viability - LYMP2-013 (AID 970);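 note: series mostly up to about 92 µM; 0% = DMSO only and full inhibition = tetraoctylammonium bromide control; nearly all actives have a fitted effect of over 55% in size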
Method in brief: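 Human lymphoblastoid cells, 2500/well, were preincubated 5 hr at 37 C, then treated with compounds for 24 hr at 37 C in complete medium. Intracellular ATP was read by CellTiter-Glo luminescence; AC50 from Hill-equation fits of concentration-response data.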

[16] = Cell Viability - LYMP2-015 (AID 971);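 note: 0% = DMSO only and full effect = 92 µM tetraoctylammonium bromide; nearly all actives have a fitted effect of over 55% in size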
Method in brief: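 Human lymphoblastoid cells (2500/well) in complete medium were preincubated 5 hr at 37 C, then compound-treated 24 hr at 37 C. Intracellular ATP was read by CellTiter-Glo luminescence after 30 min at room temperature; AC50 came from Hill-equation concentration-response fits.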

[17] = Cell Viability - LYMP2-017 (AID 972); note: series mostly up to about 92 µM; % is set by controls: 0 for no effect and ±100 for the full control effect; nearly all actives have a fitted effect of over 55% in size
Method in brief: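 Human lymphoblastoid cells (2500/well) were seeded in complete medium, held 5 hr at 37 C, then exposed to compounds for 24 hr at 37 C. Intracellular ATP was read by CellTiter-Glo luminescence after 30 min at room temperature, with AC50 values from Hill-equation fits.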

[18] = qHTS assay for small molecule antagonists of the retinoid-related orphan receptor gamma (ROR-gamma) signaling pathway - cell viability counter screen (AID 720652; active = well fitted curve in the direction sought with a large enough effect in the repeat runs; an effect the other way counts as inactive or inconclusive;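 note: CHO reporter cells with doxycycline-induced ROR-gamma expression; series mostly up to about 92 µM; compound exposure lasted 16 hr before ATP read; % is set by controls: 0 for no effect and ±100 for the full control effect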)
Method in brief: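 Counter screen in CHO cells carrying TET-inducible ROR-gamma and an ROR response element-luciferase reporter; cells plated 5 hr, compound pinned, doxycycline added, then 16 hr at 37 C. Viability read as intracellular ATP by CellTiter-Glo luminescence.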

[19] = qHTS assay for cell viability of HEK293 cells (AID 743288); conditions: ATP luminescence (CellTiter-Glo), 18 h; max response: active compounds read low; note: % is set by controls: 0 for no effect and ±100 for the full control effect; nearly all actives have a fitted effect of over 50% in size
Method in brief: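 Total intracellular ATP, measured with a luciferase-coupled reagent, indicates the number of viable HEK293 cells. Exposure to test chemicals lasts 18 h at 37 C in 1,536-well format at 2,000 cells/well.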

[20] = qHTS assay for cell viability of the p53RE-bla HCT-116 cell line (AID 743292)
Method in brief: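 After plating at 4,000 cells per well and a 5 h rest at 37 C, HCT-116 cells carrying p53RE-bla received test chemicals in DMSO. Sixteen hours later at 37 C, CellTiter-Glo was added and luminescence recorded following 30 min at room temperature.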

CC(C)COC(=O)c1ccccc1C(=O)OCC(C)C
inactive: outcome [1] | outcome [2] | outcome [3] | Potency [4] | outcome [5] | outcome [6] | outcome [7] | outcome [8] | outcome [9] | outcome [10] | outcome [11] | outcome [12] | outcome [13] | outcome [14] | outcome [15] | outcome [16] | outcome [17] | outcome [18] | max response [19] 0.653% | outcome [20]

CC(=O)/C=C/c1ccccc1
inactive: outcome [1] | outcome [2] | outcome [3] | Potency [4] | outcome [5] | outcome [6] | outcome [7] | outcome [8] | outcome [9] | outcome [10] | outcome [11] | outcome [12] | outcome [13] | outcome [14] | outcome [15] | outcome [16] | outcome [17] | outcome [18] | max response [19] -4.92% | outcome [20]

COC1=CC(=O)OC(CCc2ccc3c(c2)OCO3)C1 (stereo not given)
inactive: outcome [1] | outcome [2] | outcome [3] | Potency [4] | outcome [5] | outcome [6] | outcome [7] | outcome [8] | outcome [9] | outcome [10] | outcome [11] | outcome [12] | outcome [13] | outcome [14] | outcome [15] | outcome [16] | outcome [17] | outcome [18] | max response [19] -5.17% | outcome [20]

Oc1ccccc1Cl
inactive: outcome [1] | outcome [2] | outcome [3] | Potency [4] | outcome [5] | outcome [6] | outcome [7] | outcome [8] | outcome [9] | outcome [10] | outcome [11] | outcome [12] | outcome [13] | outcome [14] | outcome [15] | outcome [16] | outcome [17] | outcome [18] | max response [19] -13.2% | outcome [20]

c1ccc(Nc2ccc3ccccc3c2)cc1
inactive: outcome [1] | outcome [2] | outcome [3] | Potency [4] | outcome [5] | outcome [6] | outcome [7] | outcome [8] | outcome [9] | outcome [10] | outcome [11] | outcome [12] | outcome [13] | outcome [14] | outcome [15] | outcome [16] | outcome [17] | outcome [18] | max response [19] -12% and -13.2% | outcome [20]

c1ccc2c(c1)-c1cccc3cccc-2c13
inactive: outcome [1] | outcome [2] | outcome [3] | Potency [4] | outcome [5] | outcome [6] | outcome [7] | outcome [8] | outcome [9] | outcome [10] | outcome [11] | outcome [12] | outcome [13] | outcome [14] | outcome [15] | outcome [16] | outcome [17] | outcome [18] | max response [19] -24.1% and 3.9% | outcome [20]

CCOC(=O)c1ccccc1N
inactive: outcome [1] | outcome [2] | outcome [3] | Potency [4] | outcome [5] | outcome [6] | outcome [7] | outcome [8] | outcome [9] | outcome [10] | outcome [11] | outcome [12] | outcome [13] | outcome [14] | outcome [15] | outcome [16] | outcome [17] | outcome [18] | max response [19] -8.89% | outcome [20]
